For 19 molecules, AC50 and outcome results are on record in PubChem BioAssay (EPA / NIEHS).

Results filed as inconclusive are left out. The source made the active and inactive calls. How the source made its calls: active means hit-call score of the fitted dose curve at least 0.9, where 1 is the maximum; inconclusive means response in the unintended direction; inactive means score below 0.9.

The target of the test is Cytochrome P450 2C19 (Homo sapiens) (UniProt P33261). Description: NVS_ADME_hCYP2C19: NovaScreen (NVS) CYP450-related Enzyme Activity (ADME) Assay for human CYP2C19 (AID 2283113).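 On AC50: potency for inhibition seen as loss of fluorescent signal.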 As for the experimental part:
NVS_ADME_hCYP2C19 is a biochemical, single-readout assay that uses extracted gene-proteins from insect cells in a cell-free assay. Measurements were taken 1 hour after chemical dosing in a 96-well plate.NVS_ADME_hCYP2C19 is one of one assay component(s) measured or calculated from the NVS_ADME_hCYP2C19 assay. It is designed to make measurements of enzyme activity, a form of enzyme reporter, as detected with fluorescence intensity signals by Fluorescence technology.Data from the assay component NVS_ADME_hCYP2C19 was analyzed into 1 assay endpoint. This assay endpoint, NVS_ADME_hCYP2C19, was analyzed in the positive analysis fitting direction relative to Acetonitrile as the negative control and baseline of activity. Using a type of enzyme reporter, loss-of-signal activity can be used to understand changes in the enzymatic activity as they relate to the gene CYP2C19. Furthermore, this assay endpoint can be referred to as a primary readout, because this assay has produced multiple assay endpoints where this one serves a enzymatic activity function. To generalize the intended target to other relatable targets, this assay endpoint is annotated to the cyp intended target family, where the subfamily is xenobiotic metabolism.
Binding assays used specific radioligands (tritiated, iodinated) with non-radioactive competitive displacement ligands in agonist or antagonist protocols (as indicated) and various reference compounds and inhibitors to titrate specific binding to receptors and transporters. Most enzyme assays (CYPs, kinases, phosphatases, proteases, HDACs) used recombinant protein and specific substrates (fluorescence mostly, some colorimetric and radioactive) and inhibitors, followed by a biochemical separation of substrate and product. All assays for the biochemical HTS were initially run in duplicate at a single concentration (10 uM for CYP450 assays and 25 uM for all others). […] Each assay was run with positive and negative controls, and concurrent controls on every plate. The follow-up (secondary) screen tested active chemical-pairs in concentration series, as well as a few additional assays not tested in the primary screen, some selected negative inactives, and several cases re-run in the concentration series for confirmatory purposes.
Usually AC50 stands for the midpoint of the concentration-response curve, whichever way the signal moves. As for `Cc1cc(Cc2ccc(N)c(C)c2)ccc1N`, the AC50 is 7.05 µM (active).
On to `CCc1cc(C2=C(C(=O)O)N(c3ccccc3C(F)(F)F)S(=O)(=O)c3ccccc32)cc2c1OCO2`, for which the AC50 was 15.8 µM (active).
Consider `COC(=O)[C@H]1[C@H]2C[C@@H]3c4[nH]c5cc(OC)ccc5c4CCN3C[C@H]2C[C@@H](OC(=O)c2cc(OC)c(OC)c(OC)c2)[C@@H]1OC`, for which the AC50 was 7.91 µM (active).
For `CC(=O)CC(c1ccccc1)c1c(O)c2ccccc2oc1=O` (centres undefined), the outcome was inactive.
As for `CCCCC(CC)COP(=O)(OCC(CC)CCCC)OCC(CC)CCCC` (centres undefined), the call was inactive.
For the molecule `CC(COCC(C)OC(=O)c1ccccc1)OC(=O)c1ccccc1` (centres undefined), the AC50 was 2.27 µM (active).
Turning to `Cc1cc(SC2=C(O)C[C@@](CCc3ccc(N)cc3)(C(C)C)OC2=O)c(C(C)(C)C)cc1CO`, the AC50 is 7.64 µM (active).
On the same count and under the same terms, to `CC(C)(O)c1ccc(CNC(=O)c2cccnc2Oc2ccc(F)cc2)cc1` belongs 4.26 µM (active); to `CCCCCCCCCCCCCCCCO`, 12.6 µM (active).
On to `CCCCCCCCCC[N+](C)(C)[O-]`, for which the outcome was inactive.
In the case of `CCN(CC)CCOc1ccc(C(=C(Cl)c2ccccc2)c2ccccc2)cc1`, the concentration at half-maximal activity (AC50) was 2.68 µM (active) [middle of 4 runs].
On to `CSc1ccc(Oc2ccc(S(N)(=O)=O)cc2CN(C)C)cc1C`, for which the AC50 is 4.05 µM (active).
For `S=c1[nH]c2ccccc2s1`, the AC50 was 1.92 µM (active).
As for `CN(C)C(=O)NC1(c2ccccc2)CCN(CC[C@@]2(c3ccc(F)c(F)c3)CN(C(=O)c3ccccc3)CCO2)CC1`, the call was inactive.
As for `O=C1OC(c2ccc(O)cc2)(c2ccc(O)cc2)c2ccccc21`, the AC50 is 0.586 µM (active).
For the molecule `CC(C)c1cccc(C(C)C)c1`, the AC50 was 10 µM (active).
The same measure, in the same setting: to `CC(C)OC(=O)C(C)(C)Oc1ccc(C(=O)c2ccc(Cl)cc2)cc1` belongs 4.67 µM (active).
Take `CC(=O)OC1CC(C)OC(C)O1` (centres undefined): the AC50 is 15.1 µM (active).
For `O=C(N[C@@H](c1ccccc1)[C@@H]1CCCCN1)c1cccc(C(F)(F)F)c1Cl`, the outcome was inactive.
